# Measurements: PubChem BioAssay AID641 (Vanderbilt High Throughput Screening Facility, 2007)
# Screen size: about 58,000 compounds; about 3,400 (5.9%) were called active.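 Rule for the calls: active = luminescence count or its row- and column-corrected plate score outside the 99.7% band of the plate's sample wells, on either side; inactive = the rest.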 The list comes from a sample in which actives are over-represented; it also holds similar structures and randomly drawn compounds.
# Molecular target: D(1A) dopamine receptor (Homo sapiens) (UniProt P21728)
# Experiment: D1 CRE-luciferase signal change, two-sided – cell-based, HEK293 D1, dopamine EC30, D1 allosteric modulator project, primary screen (AID 641)
# Details: dopamine EC30 potentiation, at 10 µM, actives deviate in either direction
# Sequence of D(1A) dopamine receptor (Homo sapiens) (P21728 whole entry, looked up): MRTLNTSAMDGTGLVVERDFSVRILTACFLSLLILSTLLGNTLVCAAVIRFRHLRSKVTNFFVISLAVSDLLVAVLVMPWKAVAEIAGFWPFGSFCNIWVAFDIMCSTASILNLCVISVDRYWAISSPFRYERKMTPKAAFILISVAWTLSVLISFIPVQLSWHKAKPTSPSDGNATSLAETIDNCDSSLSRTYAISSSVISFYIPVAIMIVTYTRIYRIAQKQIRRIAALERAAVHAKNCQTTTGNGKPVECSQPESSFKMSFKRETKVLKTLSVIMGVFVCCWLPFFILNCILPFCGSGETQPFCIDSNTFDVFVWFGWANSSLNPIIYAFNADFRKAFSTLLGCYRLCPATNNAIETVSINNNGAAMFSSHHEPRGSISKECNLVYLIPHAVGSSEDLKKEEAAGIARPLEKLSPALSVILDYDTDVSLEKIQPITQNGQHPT
row,Compound,B-score
1,N[C@@H](Cc1c[nH]c2ccccc12)c1nnc(SCc2c(F)cccc2Cl)o1,-0.133 (inactive)
2,CCOC(=O)C(O)(c1ccc(NC(=O)c2ccco2)c(OC)c1)C(F)(F)F (stereo not given),0.817 (inactive)
3,CCC(=NCc1ccco1)c1c(O)n(Cc2ccccc2)c(=O)[nH]c1=O,10.9 (active)
4,Cc1cc(N2C(=O)C3CCCN3C2c2ccc(Cl)c(Cl)c2)no1 (stereo not given),1.04 (inactive)
5,CC(=NC1CCN(Cc2ccccc2)CC1)c1c(O)n(C)c(=O)n(C)c1=O,0.191 (inactive)
6,C=Cn1ccnc1P(=S)(c1cc(N(CC)CC)ns1)c1nccn1C=C,-0.0508 (inactive)
7,CC(=C1C(=O)c2ccccc2C1=O)N1CCN(CCN=Cc2c(O)n(C)c(=O)n(C)c2=O)CC1,-0.0144 (inactive)
8,CCN(CC)CCOC(=O)c1cc2cc(COC)ccc2o1,0.407 (inactive)
9,CCc1cccc2c(C#N)cn(CC(=O)N3CCOCC3)c12,-1.07 (inactive)
10,Cc1ccc2c(c1)C1CN(C)CCC1N2C(=O)Cn1nnc(-c2ccccc2F)n1 (stereo not given),-3.16 (active)
11,CCCCCCN=C(CC)c1c(O)n(CCCC)c(=O)[nH]c1=O,2.24 (inactive)
12,CCOP(=S)(OCC)SCOC(=O)NCC(=O)OC,1.46 (inactive)
13,CCCC(C)n1[nH]c(=O)c2c1NC(=O)CSC2c1ccc(OC)c(OC)c1 (stereo not given),0.346 (inactive)
14,CCOC(=O)C(O)(c1ccc(N)c(OC)c1)C(F)(F)F (stereo not given),-4.69 (active)
15,CCC(=NCCCO)c1c(O)n(-c2ccc(OC)cc2)c(=O)[nH]c1=O,-0.508 (inactive)
